For five compounds, composite z-score, composite Z-score and z-score results are on record in PubChem BioAssay.

Calls of active or inactive are those of the source.

The target of one experiment is Albumin (Bos taurus) (UniProt P02769). The experiment in a line: compounds binding labelled BSA control protein – biochemical, small-molecule microarray, Alexa647 label, 635/667 nm fluorescence, artefact control for SMM control protein annotation, profiling panel (AID 1118).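 Note: score merges 667 nm emission intensity and signal-to-noise per printed compound spot.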 The note with it: BSA-A647 binding, fluorescence 635 nm, higher = more signal.
Albumin (Bos taurus), sequence (P02769 whole entry, looked up): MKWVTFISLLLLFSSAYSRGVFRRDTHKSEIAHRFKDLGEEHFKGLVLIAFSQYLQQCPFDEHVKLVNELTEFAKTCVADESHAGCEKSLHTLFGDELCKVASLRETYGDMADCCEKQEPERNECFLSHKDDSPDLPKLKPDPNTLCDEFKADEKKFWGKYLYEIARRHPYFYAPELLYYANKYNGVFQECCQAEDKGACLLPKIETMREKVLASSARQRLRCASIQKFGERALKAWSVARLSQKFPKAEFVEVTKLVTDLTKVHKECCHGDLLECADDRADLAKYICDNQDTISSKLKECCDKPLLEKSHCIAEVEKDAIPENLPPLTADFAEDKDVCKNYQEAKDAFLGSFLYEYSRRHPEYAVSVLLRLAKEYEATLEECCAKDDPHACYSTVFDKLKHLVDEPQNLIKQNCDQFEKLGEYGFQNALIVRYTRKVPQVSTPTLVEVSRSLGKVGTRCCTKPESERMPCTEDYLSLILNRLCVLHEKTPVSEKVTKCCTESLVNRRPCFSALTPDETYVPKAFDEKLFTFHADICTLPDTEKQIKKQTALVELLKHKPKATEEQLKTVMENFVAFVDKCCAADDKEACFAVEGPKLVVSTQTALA
A short description of experiment [1]: probe aXIP binding to arrayed compounds – biochemical, NeuroSMM set, 635/667 nm fluorescence, primary screen (AID 1119).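 Note: probe is the protein aXip251-270 applied at 1 µg/mL to compound-printed slides; binding of probe to printed compounds measured as 667 nm fluorescence plus signal to noise.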 The following applies: small-molecule microarray, higher = more signal, called active from +8 up or from −8 down.
A short description of experiment [2]: probe aNOTCH3 binding on compound microarray – biochemical, small-molecule microarray, 635/667 nm fluorescence, primary screen (AID 1120).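 Note: probe is a biotin-tagged antibody raised against NOTCH3 rather than NOTCH3 protein; score merges spot fluorescence near 667 nm with spot signal to noise.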 The following applies: higher = more signal.
Experiment [3] can be described thus: probe aNOTCH2 binding on compound microarray – biochemical, small-molecule microarray, 635/667 nm fluorescence, primary screen (AID 1121).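 Note: score merges feature fluorescence read at 667 nm with its signal to noise.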 The note with it: higher = more signal.
Experiment [4] addresses Carbonic anhydrase 2 (Homo sapiens) (UniProt P00918). The experiment in a line: compounds binding carbonic anhydrase 2 – biochemical, small-molecule microarray, Alexa647-labelled CAII, profiling panel (AID 1122). The following applies: CAII-A647 binding fluorescence, higher = more signal.
Experiment [5] can be described thus: COS7 lysate on small-molecule microarray, probe aHis, 635 nm (AID 1123).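 Note: z-score combines 667nm fluorescence intensity with signal-to-noise per printed compound spot.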 The following applies: COS7 cell lysate, fluorescence, higher = more signal.
Experiment [6] can be described thus: probe aLAP1 signal on lysate-treated microarray – cell lysate, small-molecule microarray, COS7 lysate, primary screen (AID 1124).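 Note: lysate comes from COS7 cells expressing LAP1 and is applied at 0.3 µg/mL; score merges spot fluorescence near 667 nm with signal-to-noise over triplicate slides.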 The note with it: probe aLAP1, fluorescence, higher = more signal.
The subject of the next experiment is Sam68 (KHDRBS1). The experiment can be described thus: compounds binding KHDRBS1 protein – biochemical, small-molecule microarray, 635 nm fluorescence, primary screen (AID 1125).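 Note: score merges 667 nm channel intensity with signal to noise over triplicate slides.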 The following applies: higher = more signal.
Experiment [7] deals with Chordin-like protein 2 (CHRDL2). The experiment can be described thus: compounds binding chordin-like 2 – biochemical, small-molecule microarray, 635 nm fluorescence, primary screen (AID 1126).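 Note: printed compound slides probed with Chrdl2 protein at 4 µg/mL for 1 h at 4 C; score merges 667 nm emission intensity with signal to noise over three replicate slides.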 The following applies: fluorescence 635 nm, higher = more signal.
Experiment [8] addresses Concanavalin-A (Canavalia ensiformis) (UniProt P02866). The experiment in a line: compounds binding concanavalin A lectin – biochemical, small-molecule microarray, Alexa647 label, 635 nm, artefact control for SMM control protein annotation, primary screen (AID 1127).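 Note: z combines 667 nm emission intensity with signal-to-noise across three replicate slides.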 The note with it: ConA-A647 binding fluorescence, higher = more signal.
Experiment [9] in a line: compounds binding Alexa647 anti-His antibody – biochemical, small-molecule microarray, 635 nm fluorescence, artefact control for SMM control protein annotation, primary screen (AID 1128).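 Note: score merges feature fluorescence with signal-to-noise for each printed compound spot.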 The note with it: higher = more signal.
For experiment [10], the system named is Human papillomavirus type 1a E7 protein (residues 1-88). The experiment can be described thus: HPV1a E7 small-molecule binders, primary screen, biochemical, small-molecule microarray, residues 1-88, 635 nm (AID 1129). The following applies: small-molecule microarray binding, fluorescence 635 nm; higher = more signal.
Experiment [11] has as its target Focal adhesion kinase 1 (Homo sapiens) (UniProt Q05397). The experiment can be described thus: PTK2 protein binding on printed compound slides – biochemical, small-molecule microarray, 635/667 nm fluorescence, BSA, DTT, primary screen (AID 1130).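 Note: composite of spot emission at 667 nm and signal to noise over triplicate slides.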 The following applies: 635 nm fluorescence, higher = more signal.
Experiment [12] relates to Fibrinogen (Alexa647-labelled). The experiment in a line: Alexa647-fibrinogen binding to printed small molecules – biochemical, small-molecule microarray, 635/667 nm fluorescence, artefact control for SMM control-protein annotation, profiling panel (AID 1131).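 Note: z-score merges 667 nm fluorescence with per-spot signal-to-noise over triplicate slides.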 The following applies: fibrinogen-A647 binding fluorescence, higher = more signal.
Experiment [13] concerns the target Follistatin (Homo sapiens) (UniProt P19883). The experiment can be described thus: FST protein binding to printed compounds – biochemical, small-molecule microarray, 635/667 nm fluorescence, primary screen (AID 1132). The following applies: 635 nm fluorescence, higher = more signal.
The target of experiment [14] is Fibroblast growth factor 2 (Homo sapiens) (UniProt P09038). The experiment in a line: basic fibroblast growth factor binding to printed compounds – biochemical, small-molecule microarray, 635/667 nm fluorescence, primary screen (AID 1133). The following applies: FGF2, fluorescence 635/667, higher = more signal.
Fibroblast growth factor 2 (Homo sapiens), sequence (P09038 whole entry, looked up): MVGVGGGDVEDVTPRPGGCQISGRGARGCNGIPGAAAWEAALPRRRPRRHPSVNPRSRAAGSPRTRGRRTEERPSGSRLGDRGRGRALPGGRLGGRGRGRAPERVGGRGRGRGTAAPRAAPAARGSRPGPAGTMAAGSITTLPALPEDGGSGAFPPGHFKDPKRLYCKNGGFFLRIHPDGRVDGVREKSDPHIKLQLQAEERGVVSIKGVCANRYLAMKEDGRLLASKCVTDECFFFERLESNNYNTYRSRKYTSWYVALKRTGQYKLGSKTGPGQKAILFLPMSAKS
Experiment [15] can be described thus: JC-1 mitochondrial potential readout, lung cancer cells – cell-based, A549, JC-1 fluorescence, basal, 24 h, 100 nL, profiling panel (AID 1138).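 Note: A549 lung adenocarcinoma cells under basal conditions with no added stimulus; test concentration not given here.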 The following applies: higher = more signal.
A further experiment concerns Lefty1. The experiment can be described thus: Lefty1 protein binding to printed compounds – biochemical, small-molecule microarray, 635/667 nm fluorescence, primary screen (AID 1139). The following applies: fluorescence 635/667, higher = more signal.
Experiment [16] has as its system wheat germ agglutinin (Triticum aestivum), Alexa647-labelled. The experiment can be described thus: Alexa647-WGA lectin binding to printed small molecules – biochemical, small-molecule microarray, 635/667 nm fluorescence, artefact control for SMM control-protein annotation, profiling panel (AID 1140).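 Note: score merges 667 nm feature emission with signal to noise over triplicate slides.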 The following applies: WGA-A647 binding, 635 nm fluorescence, higher = more signal.

Experiment [17] deals with Luciferin 4-monooxygenase (Photinus pyralis) (UniProt P08659). The experiment can be described thus: inhibition of purified Photinus pyralis luciferase – biochemical, luminescence, purified enzyme, 2006 set, primary screen (AID 1141).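 Note: cell-free assay with purified firefly luciferase at 100 ng per well in PBS; test concentration not given here.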 The note with it: purified firefly luciferase, SteadyGlo luminescence, 30 min; higher = more signal, called active from +8 up or from −8 down.
Luciferin 4-monooxygenase (Photinus pyralis), sequence (P08659 whole entry, looked up): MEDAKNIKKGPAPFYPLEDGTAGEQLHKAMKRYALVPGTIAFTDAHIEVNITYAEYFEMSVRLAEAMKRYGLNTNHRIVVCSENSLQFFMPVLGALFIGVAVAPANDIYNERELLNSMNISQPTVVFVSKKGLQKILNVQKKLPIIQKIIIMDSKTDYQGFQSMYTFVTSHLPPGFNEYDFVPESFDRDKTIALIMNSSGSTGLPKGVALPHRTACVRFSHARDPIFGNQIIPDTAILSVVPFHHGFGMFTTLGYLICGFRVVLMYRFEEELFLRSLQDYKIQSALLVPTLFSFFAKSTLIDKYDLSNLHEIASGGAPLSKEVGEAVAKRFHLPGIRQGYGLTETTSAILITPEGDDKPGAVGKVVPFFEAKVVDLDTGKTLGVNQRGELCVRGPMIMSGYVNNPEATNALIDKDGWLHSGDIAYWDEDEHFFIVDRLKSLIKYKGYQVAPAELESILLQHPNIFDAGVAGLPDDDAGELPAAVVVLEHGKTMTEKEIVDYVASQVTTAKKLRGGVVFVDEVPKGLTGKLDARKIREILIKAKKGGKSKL

Concanavalin-A (Canavalia ensiformis), sequence (P02866 whole entry, looked up): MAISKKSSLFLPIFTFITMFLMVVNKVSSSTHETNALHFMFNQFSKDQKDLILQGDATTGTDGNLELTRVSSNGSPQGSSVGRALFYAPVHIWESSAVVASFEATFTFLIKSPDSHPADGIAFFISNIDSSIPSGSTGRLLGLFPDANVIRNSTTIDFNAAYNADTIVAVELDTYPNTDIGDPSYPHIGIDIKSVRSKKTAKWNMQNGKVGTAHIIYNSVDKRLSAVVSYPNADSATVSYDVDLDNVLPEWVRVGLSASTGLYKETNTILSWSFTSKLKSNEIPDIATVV
Follistatin (Homo sapiens), sequence (P19883 whole entry, looked up): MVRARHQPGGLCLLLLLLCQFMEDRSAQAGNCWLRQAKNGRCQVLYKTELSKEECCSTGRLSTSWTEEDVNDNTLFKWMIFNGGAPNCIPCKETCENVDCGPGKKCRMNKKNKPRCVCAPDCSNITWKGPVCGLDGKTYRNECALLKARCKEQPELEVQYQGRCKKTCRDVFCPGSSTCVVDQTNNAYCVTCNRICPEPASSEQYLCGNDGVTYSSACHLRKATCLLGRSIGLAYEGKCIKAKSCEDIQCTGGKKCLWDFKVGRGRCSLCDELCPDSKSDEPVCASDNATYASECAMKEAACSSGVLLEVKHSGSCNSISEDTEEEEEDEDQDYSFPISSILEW
Focal adhesion kinase 1 (Homo sapiens), sequence (Q05397 whole entry, looked up): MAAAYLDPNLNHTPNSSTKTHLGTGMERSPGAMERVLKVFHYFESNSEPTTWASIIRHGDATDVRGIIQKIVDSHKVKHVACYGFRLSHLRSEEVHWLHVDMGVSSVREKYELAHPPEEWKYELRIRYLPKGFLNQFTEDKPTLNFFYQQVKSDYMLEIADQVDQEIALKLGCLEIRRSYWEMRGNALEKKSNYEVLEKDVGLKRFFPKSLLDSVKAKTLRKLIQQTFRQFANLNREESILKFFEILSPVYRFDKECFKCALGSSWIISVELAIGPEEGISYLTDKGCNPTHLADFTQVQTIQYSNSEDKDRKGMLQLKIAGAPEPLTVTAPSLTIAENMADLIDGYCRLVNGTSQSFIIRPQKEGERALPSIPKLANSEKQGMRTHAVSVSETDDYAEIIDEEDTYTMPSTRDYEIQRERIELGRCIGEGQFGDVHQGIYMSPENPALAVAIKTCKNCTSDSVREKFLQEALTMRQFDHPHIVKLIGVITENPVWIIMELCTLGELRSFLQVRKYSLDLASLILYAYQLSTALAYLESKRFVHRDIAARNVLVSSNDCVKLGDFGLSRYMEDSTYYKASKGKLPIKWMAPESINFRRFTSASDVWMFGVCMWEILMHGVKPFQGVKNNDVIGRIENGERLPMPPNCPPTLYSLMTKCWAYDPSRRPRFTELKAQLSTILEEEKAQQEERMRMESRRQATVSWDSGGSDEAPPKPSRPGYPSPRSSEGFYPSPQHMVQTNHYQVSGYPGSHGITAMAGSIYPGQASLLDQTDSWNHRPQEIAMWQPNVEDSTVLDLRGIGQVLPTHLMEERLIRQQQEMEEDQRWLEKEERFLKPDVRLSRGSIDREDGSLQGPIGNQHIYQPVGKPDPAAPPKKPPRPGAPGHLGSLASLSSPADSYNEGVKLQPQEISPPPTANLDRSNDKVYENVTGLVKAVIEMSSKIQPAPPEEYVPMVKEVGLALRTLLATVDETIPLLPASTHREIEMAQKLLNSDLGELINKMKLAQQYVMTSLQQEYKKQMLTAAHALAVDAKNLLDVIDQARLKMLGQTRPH

For `COc1ccc(O[C@@H]2[C@H](O)CO[C@H]2C=CC#Cc2ccccc2)cc1`, the composite z-score is -0.0002 with Albumin (Bos taurus); -0.166 in experiment [2]; -0.171 in [3]; 0.177 in experiment [4]; 0.297 in [5]; 0.0594 in experiment [6]. The composite z-score in the experiment on Sam68 (KHDRBS1) is -0.016; in experiment [7], 0.229; in experiment [8], -0.301; in experiment [9], 1.1; in experiment [10], -0.253; in [11], -0.267. For the same compound, the composite z-score is 0.73 in [12]; 0.356 in [13]; 0.341 in experiment [14]; 0.407 in the experiment on Lefty1; 0.535 in [16]. Further, the composite Z-score in [1] was 0.497 (inactive). In addition, the z-score in experiment [15] is -0.0963; in experiment [17], -0.391 (inactive).
In the case of `C=CCOC(=O)[C@H]1[C@@H]2C(=O)O[C@@H](c3ccccc3)[C@@H](c3ccccc3)N2[C@@H](c2ccc(OCCOC(=O)[C@H]3C[C@H]4C(=O)N5CCC[C@H]5C(=O)N4[C@H]3c3cccc(OCCO)c3)cc2)[C@]12C(=O)Nc1ccc(I)cc12`, the composite z-score came out at 0.898 with Albumin (Bos taurus); 1.36 in experiment [2]; 0.554 in experiment [3]; 0.879 in [4]; 3.06 in [5]; 1.25 in experiment [6]. Further, the composite z-score in the experiment with Sam68 (KHDRBS1) is 1.29; in experiment [7], 1.24; in experiment [8], 1.23; in experiment [9] it was 3.59; in experiment [10], 1.25; in experiment [11] it was -0.259. The composite z-score came out at 0.97 in experiment [12]; 1.46 in [13]; 1.68 in experiment [14]; 1.37 in the experiment on Lefty1; 1.5 in [16]. In addition, the composite Z-score in experiment [1] is 1.9 (inactive). For the same compound, the figures for the z-score in experiment [15] and in [17] were 0.445 and 0.108 (inactive), respectively.
Take `CCOC(=O)CCN1C(=O)[C@H]2[C@H]3[C@H](O)C=CC(=O)[C@@H]3CC[C@H]2C1=O`: the composite z-score with Albumin (Bos taurus) was -0.186; in [2], -0.0449; in experiment [3], -0.0686; in experiment [4], -0.078; in [5] it was 0.107; in [6] it was -0.225. For the same compound, the composite z-score with Sam68 (KHDRBS1) came out at 0.323; in experiment [7], 0.34; in experiment [8], 0.412; in [9] it was 0.147; in experiment [10] it was 0.621; in [11], 0.122. For the same compound, the composite z-score was 0.11 in experiment [12]; 0.488 in experiment [13]; 0.49 in [14]; 0.345 with Lefty1; 0.307 in experiment [16]. Besides, the composite Z-score in experiment [1] was 0.422 (inactive). The figures for the z-score in experiment [15] and in [17] were 0.0322 and -0.371 (inactive), respectively.
With `O=C1CCCC=C1C(O)CCOCc1ccccc1` (stereo not given), the composite z-score is -0.492 in the experiment with Albumin (Bos taurus); -0.0072 in experiment [2]; -0.108 in experiment [3]; -0.0262 in experiment [4]; -0.202 in [5]; -0.195 in experiment [6]. Also, the composite z-score in the experiment with Sam68 (KHDRBS1) was -0.887; in experiment [7], 0.309; in experiment [8], -0.299; in experiment [9] it was -0.467; in experiment [10], -0.406; in experiment [11] it was -0.0626. Also, the composite z-score is -1 in experiment [12]; 0.112 in experiment [13]; 0.102 in experiment [14]; 0.484 with Lefty1; -0.123 in experiment [16]. For the same compound, the composite Z-score in experiment [1] is -0.32 (inactive). In addition, the results for the z-score in experiment [15] and in [17] were -0.758 and -0.0361 (inactive), respectively.
Regarding `COc1ccccc1CN1C(=O)c2ccccc2[C@@H](C(=O)NCC(F)(F)F)[C@@H]1c1ccc(CO)cc1`, the composite z-score in the experiment with Albumin (Bos taurus) was 0.522; in experiment [2], -0.15; in experiment [3] it was -0.167; in [4], 0.595; in experiment [5], 0.839; in [6], 0.0761. For the same compound, the composite z-score was 1.33 in the experiment with Sam68 (KHDRBS1); -0.365 in [7]; 0.721 in experiment [8]; 0.218 in experiment [9]; 0.993 in experiment [10]; 0.391 in experiment [11]. Besides, the composite z-score in experiment [12] is 0.532; in experiment [13] it was 1.06; in experiment [14] it was 1.05; in the experiment on Lefty1, 1.13; in [16], 0.185. Besides, in experiment [1], the composite Z-score was -0.786 (inactive). Also, the z-score was 1.13 in [15] and 0.806 (inactive) in [17].
